Data: ChEMBL document CHEMBL4513216, “Probing the Open Global Health Chemical Diversity Library for Multistage-Active Starting Points for Next-Generation Antimalarials” (ACS Infect Dis, 2020)
The campaign covered roughly 69,000 compounds. About 8,600 (12%) showed an effect of 50% or more. Many of the other results were omitted from the sample, so strong results are more common in it than they were.

Test system: Plasmodium berghei
Assay: Screen against P. berghei liver stage (PbLuc), transformed with Luciferase, at 10uM
Format: functional, HepG2
Conditions: tested at 10 uM

SMILES | INHIBITION
O=C(c1cc(Cn2ccc3ccccc32)[nH]n1)N1CCOCC1 | 16.2%
Cc1noc(C)c1CN1CCN(CC2CC2)c2ncccc2C1 | 47.2%
CCCn1nc(C)c(C(=O)N(C)[C@@H]2CC[C@@H](OC)[C@@H]2O)c1C | 40.65%
CN1CCOCC2(CCCN(C(=O)c3cn(C)cn3)C2)C1 (stereo not given) | -57.7%
COc1ncccc1C(=O)N1CCCC1c1nc(-c2ccccc2)n[nH]1 (stereo not given) | 47.6%
CCc1c(C)nc(-n2nc(C3CC3)cc2NC(C)=O)[nH]c1=O | 93.7%
N#CCCn1nc(C(F)(F)F)c2c1CCCC2 | 42.6%
CNC(=O)C1(c2cnccn2)CCCN1C(=O)c1ccccn1 (stereo not given) | 42.4%
Cc1cc(C(=O)CN(Cc2cccnc2)CC2CCCO2)c(C)[nH]1 (stereo not given) | 10.7%
Cc1ncsc1C(=O)NCCNc1ncccn1 | 34.7%
Cc1nc(COc2ccc(OCC(N)=O)cc2)oc1C | -120%
COc1ccc(S(=O)(=O)N2CCOC(C)(C(N)=O)C2)cc1 (stereo not given) | -2.605%
Clc1cccc(N2CCC(NCc3ncc[nH]3)C2)c1 (stereo not given) | 34.1%
CN(CCC(=O)N1CCc2sccc2C1)Cc1ccc2c(c1)OCCO2 | -7.35%
Cc1nnc(C(C)NCC2(c3ccc(F)cc3)CCCCC2)o1 (stereo not given) | -14.6%
COc1ccc(NC(=O)c2ccc(CN3CC[C@H](O)C3)cc2)c(OC)n1 | 26.7%
CN1CC(c2ccccc2)CC12CCN(C(=O)c1c(Cl)cnn1C)CC2 (stereo not given) | 55.1%
Cc1cccc(C(=O)Nc2c(C(=O)N(C)C)nn(C)c2C)c1 | 35%
CC(C)(C)c1cnc(CN(Cc2cccnc2)CC2CCCO2)o1 (stereo not given) | 75.4%
COC(=O)c1ccc(CN2CCN(Cc3nc(C)no3)CC2)s1 | 23.2%
COc1cc(CN)c(OC)c2c1OCO2 | -3.48%
Cc1cc(=O)n(C)cc1NC(=O)Cc1cc(F)ccc1F | 56.5%
COCCN(C)C[C@@H]1CN(C(=O)c2ccc(C)c(Cl)c2)C[C@@H]1CO | 13.1%

SMILES | INHIBITION
O=C(CCC1CCCC1)NCc1nnc2ccccn12 | 76.4%
CC(=O)c1ccc(N2CCN(C(=O)c3cc(C(C)C)nn3C)CC2)cc1 | 36.3%
CCOCCN1CCN(CCC(=O)N2CCCCC2)CC1C (stereo not given) | -10.1%
CNC(=O)C1CN(C)CCN1c1nc(C)cc(C)n1 (stereo not given) | -5.8%
Cc1n[nH]c(C)c1C(N)C(=O)NCCc1csc(C(C)C)n1 (stereo not given) | -10.8%
CC[C@@H](CO)NC(=O)c1coc(COc2ccc3sc(C)nc3c2)n1 | 41.5%
c1ccc(-n2cncn2)c(CNCCn2cccn2)c1 | -14.2%
Cn1cc(N2CCC3(CCCN(Cc4ccc(F)cc4)C3)C2=O)cn1 (stereo not given) | 67.2%
CNc1nc(C(=O)N2CCC3(CCCN(CC4CC4)C3=O)C2)cs1 (stereo not given) | 21.2%
Cc1nccn1CCCN1CCC2(CCC(=O)N(CC3CC3)C2)CC1 | 34.5%
CC(C)c1cc(-c2cnn(C)c2C2CC2)c(C#N)c(N)n1 | -14.3%
CCN1CC2(CC1=O)CN(Cc1cnn(C)c1)CCN(C(C)=O)C2 (stereo not given) | -2.53%
Cc1nc2c(c(NCCc3nc(C)c(Cl)s3)n1)CCNCC2 | 18.5%
CCn1cc(N)c(-c2nnc3n2CCCC3)n1 | 21.9%
COc1ccccc1CN1C(=O)O[C@@H]2CN(CC3CC3)C[C@@H]21 | -0.613%
O=S(=O)(c1ccccc1)N1CCC2(CCCN2Cc2ccccc2Cl)C1 (stereo not given) | 60.2%
CN(CCSc1ccccc1)C(=O)c1cn2c(n1)CNCC2 | 66.5%
Cc1cc(NC(=O)c2ccc(F)cc2Cl)n(C)n1 | -23.8%
Cc1nc(CCNC(=O)NC2CCCc3c2cnn3CCO)cs1 (stereo not given) | 26.9%
CN(CCN1CCOCC1)C(=O)CCCc1ccccc1 | -57.6%
Oc1coc2cc(OC[C@@H]3CCCN4CCCC[C@H]34)ccc12 | 56.2%
CCCc1cc(C(=O)N2CC(c3ccncc3)C2)ccn1 | 8.64%
NS(=O)(=O)c1cccc(CNc2nccc(C(F)(F)F)n2)c1 | -14.6%

SMILES | INHIBITION
CCc1nnc(Nc2cccc(C3CCN(C(=O)CO)CC3)n2)s1 | 11.1%
CCOCC1CN(C(=O)c2cc(C)oc2C)Cc2c1cnn2C (stereo not given) | 36.2%
CS(=O)(=O)c1ccc(CN2C[C@@H]3CC[C@H]2CN(c2ncccn2)C3)cc1 | 74.1%
CCS(=O)(=O)Cc1csc(-c2ccc(S(C)(=O)=O)cc2)n1 | 3.4%
COCCN1C2(CCN(C(=O)c3cccs3)C2)c2ccccc2S1(=O)=O (stereo not given) | 8.03%
CS(=O)(=O)NCc1cc(=O)n2c(n1)CN(Cc1ccco1)CCC2 | 52.3%
CNC(=O)CS(=O)(=O)C1CCN(S(=O)(=O)c2ccccc2Cl)CC1 | 25.8%
CC(=O)N1CCc2[nH]nc(C(=O)N3CC=CC3)c2C1 | 23.1%
CCc1ncc(CNCc2cccnc2N(C)C)cn1 | -0.29%
CCOCc1ccc(CNC2=NCCCN2)cc1 | 47.1%
CN1CCCC(c2cccc(-c3cccc(Cl)c3)n2)C1 (stereo not given) | 64.7%
COc1cc(N2CC[C@@H]3O[C@H](C(=O)N(C)C)C[C@@H]32)ncn1 | -20.1%
O=C(c1cc(F)cc(F)c1)N1CCC2(CC1)CC2 | 73.2%
CN(C)S(=O)(=O)N1CCC(c2ccnc(Nc3ccccn3)n2)C1 (stereo not given) | 29.5%
CCCc1nc(CN(CC)C(=O)c2ccc3[nH]cnc3c2)no1 | 30.1%
CCCc1nnc(N2CC[C@](C)(O)[C@H](C)C2)s1 | -50.3%
Cc1ccc(C)c(C(=O)NC2CCC(N3C(=O)CCC3=O)CC2)c1 (stereo not given) | -56.4%
N#Cc1cn(C2CC2)c(=O)n(CC(O)c2ccccc2C(F)(F)F)c1=O (stereo not given) | 29.4%
CCN(CC)CCNC(=O)c1cnc(-c2ccccc2)nc1 | -8.07%
Cc1ccc(C(=O)N2CCc3c(CNc4ncccn4)cncc3C2)o1 | -66.6%
O=C1COC2(CCN(Cc3cccs3)CC2)CN1c1cccnc1 | 10.7%
COCCn1nc(C(=O)N2CCN(C)CC2C)ccc1=O (stereo not given) | 58.7%
COCCN(CCN(C)C)C(=O)NC1CC1 | 7.25%

SMILES | INHIBITION
CN(C)CCN(C)c1nc(CCc2ccccc2)nc2c1cnn2C | -13.4%
CCOCC1CN(C(=O)c2cscn2)Cc2cn(C)nc21 (stereo not given) | 17.1%
Cc1cnn(CC2CN(c3cnc4ccccc4n3)CCO2)c1 (stereo not given) | 16.2%
Cc1cc(NC(=O)NCc2nccn2C)ccc1OC(C)C | 37.1%
CS(=O)(=O)Cc1ccc(C(=O)NCc2ccc(Cl)cc2Cl)cc1 | 29.4%
Cc1cc(C2CCCN(CCc3ccc4c(c3)CCO4)C2)n[nH]1 (stereo not given) | 90.2%
Clc1ccccc1C1(c2ccnc(-c3ncccn3)n2)CCNCC1 | 33.5%
Cn1c(CN2CCCC2)nnc1C1CCCN(C(=O)N2CCOCC2)C1 (stereo not given) | 5.78%
CCc1nc(C2CCCN2Cc2nccn2CC(F)(F)F)no1 (stereo not given) | 28.8%
CCN(Cc1c(C)nn(CC)c1C)S(=O)(=O)c1cn(C)nc1C | 8.49%
CCn1cc(CN2C[C@@H]3CC[C@H]2CN(C(=O)c2cnccn2)C3)cn1 | 21.5%
N#CCCN(Cc1ccco1)C(=O)CN1CCCC1c1cccs1 (stereo not given) | 29.4%
CNC(=O)C1CCN(c2ncnc3c2CCN(C(=O)C2CC2)C3)C1 (stereo not given) | 57.8%
Cc1ccc(N2CCCC(NCc3cc(C)on3)C2)nn1 (stereo not given) | 27.4%
Cc1ccc([C@@H]2CN(C(=O)c3ccccc3C)C[C@H]2N(C)C)cc1 | 39.5%
CCN(CC)C(=O)C1CCC2(CCNCC2)O1 (stereo not given) | 57.9%
CCOCc1ccc(NC(=O)N2CCCC2c2nncn2C)cc1 (stereo not given) | 43.7%
CCN(CC)c1nc(Nc2cccc(C(=O)O)c2)nc2ccccc12 | 5.18%
Cc1nc(CNC(=O)NCC(O)c2ccc(F)cc2)cs1 (stereo not given) | 33.8%
CCc1nc(CN2CCCN(C(=O)c3cnc(C)cn3)CC2)cs1 | 10.733%
CC(=O)NCc1cc2n(n1)CCN(Cc1cc(-c3ccccc3)no1)C2 | 32.2%
Cc1ccc(-c2cn[nH]c2C2CCCN(c3nccc(N)n3)C2)cc1 (stereo not given) | 47.2%
O=c1[nH]c2c(c(=O)n1C1CCCCC1)CCC2Nc1ccccn1 (stereo not given) | 24.2%

SMILES | INHIBITION
CC(Cn1cccn1)NCc1csc(-c2ncccn2)n1 (stereo not given) | -29.1%
COc1ccc(S(N)(=O)=O)cc1C(=O)N(C)Cc1cc(C)on1 | 51.2%
COCCC(=O)N1CCCC2(CCC(=O)N2CCOC)CC1 (stereo not given) | 54.9%
CC(Cn1cncn1)NC(=O)NCC(C)(C)c1ccc(F)cc1 (stereo not given) | 64.5%
Cc1ncc(-c2ccccn2)c(CCNC(=O)CCC2CCCO2)n1 (stereo not given) | 28.5%
CC(C)CNC(=O)C1CC(=O)N(c2n[nH]c3ccccc23)C1 (stereo not given) | -11.7%
Cc1ccc2c(n1)N(CCN(C)C)CCN(C(=O)c1ccco1)C2 | 54.4%
CCOc1cccc(NC(=O)c2cnc(C)cn2)n1 | -24.5%
Nc1cc(CCCNC(=O)NC2CCCC2)nn1-c1ccccc1 | -26.2%
CC(=O)N1CCC(c2c(CN(C)C)cnc3cc(C)nn23)CC1 | -0.8%
COCCCC(=O)NCc1cccc(NC(N)=O)c1 | 15.8%
Cc1cc(=O)c2ccccc2n1CC1CCN(C(C)C)C1 (stereo not given) | 53.9%
Cc1nn(C)c(Cl)c1S(=O)(=O)N(C)c1ccc(Cl)cn1 | 14.4%
CCNc1cc2c(nn1)CCN(C(=O)c1cc(C)no1)C2 | 40%
Cc1cc(NCc2ccc(CS(N)(=O)=O)cc2)nc(C)n1 | 11.8%
O=c1cc(CNCc2ccc3c(c2)OCO3)nc2ccccn12 | 14.3%
Cc1ccccc1C1(CNCc2cnc(N3CCOCC3)nc2)CC1 | -5.22%
Cc1ncccc1CNCC1CCc2nnc(C(C)C)n2C1 (stereo not given) | 29.8%
Cc1ccc2c(n1)N(CC1CC1)CCN(C(=O)c1ccncc1F)C2 | -37.4%
O=C(NCc1nnc2ccccn12)N1CCOC(c2cccs2)C1 (stereo not given) | 63.5%
Cc1ccc(CN2CCN(c3cncc(N(C)C)n3)CC2=O)cc1C | 56.3%
CC(C)CCC(=O)N1CCCC2(CCN(Cc3ccccc3C#N)C2)C1 (stereo not given) | 1.71%
CCc1noc(CN2CCCC2c2noc(C3CC3)n2)n1 (stereo not given) | 27.4%
